Test [1] in a line: qHTS assay to identify small molecule agonists of the vitamin D receptor (VDR) signaling pathway - cell viability counter screen (AID 743224). Further: nearly all actives have a fitted effect of over 50% in size. The method in brief: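 In parallel with the bla FRET readout, cytotoxicity toward VDR-bla cells after 16 h compound exposure was assessed by CellTiter-Glo, with luminescence recorded after a 30 min room-temperature incubation.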
For orientation: Quantitative high-throughput screening tests each substance at several concentrations.

Test [2] can be described thus: qHTS assay to identify small molecule antagonists of the vitamin D receptor (VDR) signaling pathway - cell viability counter screen (AID 743225). Further: nearly all actives have a fitted effect of over 50% in size. The method in brief: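 Cytotoxicity counter screen read by CellTiter-Glo luminescence (30 min, room temperature) in the same wells as the VDR-bla antagonist readout. HEK 293T VDR-UAS-bla cells had 16 h at 37C with compound and 3 nM (final) 1-alpha,25-dihydroxyvitamin D3, then 2 h with FRET substrate.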

The nature of test [3]: qHTS assay to identify small molecule agonists of the NFkB signaling pathway (AID 1159509; active means well fitted curve in the direction sought with a large enough effect in the signal ratio in the repeat runs, not every such curve was filed as active; the % refers to the signal ratio). The method in brief: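 Readout: FRET fluorescence, 405 nm excitation, 460/530 nm emission; beta-lactamase expression disrupts FRET. Cells: ME-180 stably carrying NF-kB-driven bla reporter. Compound exposure 5 hr, 37 C, 5% CO2.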
Test [4] can be described thus: qHTS assay to identify small molecule agonists of the endoplasmic reticulum stress response signaling pathway (AID 1159516; active means well fitted activation curve with a large enough effect in the signal ratio in the repeat runs, not every such curve was filed as active; the % refers to the signal ratio). The method in brief: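 Beta-lactamase expression from the ER stress response element in HeLa reporter cells is quantified with the LiveBLAzer B/G FRET substrate, read at 405 nm excitation after 2 hr at room temperature, following 5 hr compound treatment at 37 C.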

Test [5] is described as follows: qHTS assay to identify small molecule agonists of the endoplasmic reticulum stress response signaling pathway - cell viability counter screen (AID 1159517; calls by dose curve; further: nearly all actives have a fitted effect of over 50% in size). The method in brief:
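Cytotoxicity of test compounds toward ESRE-bla HeLa cells was assessed after 5 hr exposure. The luminescent CellTiter-Glo signal was measured 30 min after reagent addition.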

A short description of test [6]: qHTS assay to identify small molecule antagonists of the retinoid-related orphan receptor gamma (ROR-gamma) signaling pathway - cell viability counter screen (AID 1159520). Further: nearly all actives have a fitted effect of over 50% in size. The method in brief: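 Tet-on ROR gamma CHO cells (1,000/well) were plated 4 hr, given compounds in DMSO for 2 hr at 37 C, then induced with 1 uM final doxycycline for 16 hr. Viability was read as ATP by CellTiter-Glo luminescence after 30 min.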

A short description of test [7]: qHTS assay to identify small molecule agonists of the AP-1 signaling pathway - cell viability counter screen (AID 1159525; calls by dose curve; further: nearly all actives have a fitted effect of over 55% in size; further: potency means the concentration at half of the fitted maximal effect). The method in brief:
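Each titration point was normalised to DMSO and tetra n-octyl ammonium bromide controls. The read was Cell Titer Glo luminescence after 30 min at RT, following 5 h compound exposure of ME-180 AP-1-bla cells at 37 °C.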

Test [8] can be described thus: qHTS assay to identify small molecule agonists of the AP-1 signaling pathway (AID 1159526; calls by dose curve).
In test [9] the target is Retinoic acid receptor RXR-alpha (Homo sapiens) (UniProt P19793). Description: qHTS assay to identify small molecule agonists of the RXR signaling pathway (AID 1159527; calls by dose curve; further: nearly all actives have a fitted effect of over 35% in size). The method in brief: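 Agonist-mode beta-lactamase reporter assay: HEK 293T RXR-alpha-UAS-bla cells treated 16 hr at 37 C with compounds, 9-cis retinoic acid as positive control. LiveBLAzer FRET substrate, 405 nm excitation, 460/530 nm emission.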
Chain of Retinoic acid receptor RXR-alpha (Homo sapiens) (P19793 whole entry, looked up): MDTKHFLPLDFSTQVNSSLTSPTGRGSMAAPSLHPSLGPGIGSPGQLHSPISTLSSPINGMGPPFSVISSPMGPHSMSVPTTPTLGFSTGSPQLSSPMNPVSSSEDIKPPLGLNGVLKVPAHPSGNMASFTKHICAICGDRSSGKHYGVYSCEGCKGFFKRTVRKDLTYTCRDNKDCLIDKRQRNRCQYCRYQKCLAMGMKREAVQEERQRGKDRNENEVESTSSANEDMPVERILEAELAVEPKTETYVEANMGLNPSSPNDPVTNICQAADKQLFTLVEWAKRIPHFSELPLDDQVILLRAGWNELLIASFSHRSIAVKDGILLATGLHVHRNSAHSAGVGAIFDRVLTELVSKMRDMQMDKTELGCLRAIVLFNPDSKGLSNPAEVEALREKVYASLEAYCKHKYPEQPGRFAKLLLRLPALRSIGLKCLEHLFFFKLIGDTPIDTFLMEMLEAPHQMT

Test [10] can be described thus: qHTS assay to identify small molecule agonists of the RXR signaling pathway - cell viability counter screen (AID 1159529). Further: nearly all actives have a fitted effect of over 50% in size. Further: potency means the concentration at half of the fitted maximal effect. The method in brief: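 CellTiter-Glo luminescence gave viability in the wells also read for beta-lactamase. Cells (RXR-alpha-UAS-bla HEK 293T, 2% charcoal-stripped FBS medium) had 5 hr plating, then 16 hr compound exposure at 37 C; tetraoctyl ammonium bromide served as positive control.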

The nature of test [11]: qHTS assay to identify small molecule antagonists of the retinoid acid receptor (RAR) signaling pathway - cell viability counter screen (AID 1159551). Further: nearly all actives have a fitted effect of over 35% in size. The method in brief: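 Viability of C3RL4 cells is quantified from ATP by luminescence after 6 h treatment at 37 C with compounds and 1 uM retinol.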
A short description of test [12]: qHTS assay to identify small molecule antagonists of the retinoic acid receptor (RAR) signaling pathway (AID 1159552; further: nearly all actives have a fitted effect of over 50% in size). The method in brief: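 Luminescent RARE reporter read-out in C3RL4 cells: 6 hr co-treatment at 37 C of test compounds with retinol at 1 uM final. Cells plated overnight beforehand; luciferase reagent incubated 30 min at room temperature before reading.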

Test [13] can be described thus: qHTS assay to identify small molecule agonists of the retinoic acid receptor (RAR) signaling pathway (AID 1159553). The conditions noted are these: C3RL4 RARE luciferase reporter, agonist, 6 h; activation: at 73.3 µM (top of the series) unless noted. The method in brief:
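Compounds dissolved in DMSO were pinned onto C3RL4 cells seeded the previous day, and plates were held 6 hr at 37 C. RARE-driven luciferase output was then read by luminescence.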

The nature of test [14]: qHTS assay to identify small molecule antagonists of the estrogen related receptor (ERR) signaling pathway from Tox21 library - cell viability counter screen (AID 1224834). Further: nearly all actives have a fitted effect of over 30% in size. Further: potency means the concentration at half of the fitted maximal effect. The method in brief: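 In this quantitative HTS format, ERR cells receive compounds in DMSO and are incubated for 17.5 h at 37 C. Live-cell protease activity is then detected with CellTiter-Fluor.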
Test [15] deals with Luciferin 4-monooxygenase (Photinus pyralis) (UniProt P08659). Description: qHTS assay to identify small molecule inhibitors of firefly luciferase (AID 1224835). Further: nearly all actives have a fitted effect of over 25% in size. Further: potency means the concentration at half of the fitted maximal effect. The method in brief:
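Quantitative HTS format; KM concentrations of both substrates. Purified P. pyralis FLuc activity quantified from luminescence images.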

The nature of test [16]: qHTS assay to identify small molecule agonists of the constitutive androstane receptor (CAR) signaling pathway - cell viability counter screen (AID 1224836). Further: nearly all actives have a fitted effect of over 45% in size. The method in brief:
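Cell viability multiplexed with the CAR agonist screen: CellTiter-Fluor fluorescence after 23 hr at 37 C. HepG2-CYP2B6-hCAR cells got compounds at 15 concentrations with PK11195 at 0.75 uM final.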

The nature of test [17]: qHTS assay to identify small molecule agonists of the NFkB signaling pathway - cell viability counter screen (AID 1159515; calls by dose curve; further: nearly all actives have a fitted effect of over 55% in size). The method in brief: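 Plate 2,000 NFkB-bla ME-180 cells/well; incubate overnight. Add compounds, 5 hr at 37 C. Add FRET substrate, 1.5 hr RT. Add CellTiter-Glo, 30 min RT; read luminescence.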
Test [18] addresses Nuclear receptor ROR-gamma (Homo sapiens) (UniProt P51449). Description: qHTS assay to identify small molecule antagonists of the retinoid-related orphan receptor gamma (ROR-gamma) signaling pathway (AID 1159521; further: nearly all actives have a fitted effect of over 50% in size; further: potency means the concentration at half of the fitted maximal effect). The method in brief:
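Antagonist read-out: drop in luminescence (ONE-Glo) from an RORE-LUC reporter in CHO cells with doxycycline-inducible ROR-gamma; 2 hr compound pretreatment, 1 uM doxycycline, 16 hr incubation at 37 C.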

Inconclusive results are not listed. More than one record can exist for a structure, and the calls need not agree. Activity calls are given as the source filed them. Unless noted, the call rests on the fitted dose curve; in most records, active means well fitted curve in the direction sought with a large enough effect in the repeat runs; inconclusive means weak or mixed curves; inactive means no such curve, though single readings can be large; an effect the other way counts as inactive or inconclusive.

Chain of Luciferin 4-monooxygenase (Photinus pyralis) (P08659 whole entry, looked up): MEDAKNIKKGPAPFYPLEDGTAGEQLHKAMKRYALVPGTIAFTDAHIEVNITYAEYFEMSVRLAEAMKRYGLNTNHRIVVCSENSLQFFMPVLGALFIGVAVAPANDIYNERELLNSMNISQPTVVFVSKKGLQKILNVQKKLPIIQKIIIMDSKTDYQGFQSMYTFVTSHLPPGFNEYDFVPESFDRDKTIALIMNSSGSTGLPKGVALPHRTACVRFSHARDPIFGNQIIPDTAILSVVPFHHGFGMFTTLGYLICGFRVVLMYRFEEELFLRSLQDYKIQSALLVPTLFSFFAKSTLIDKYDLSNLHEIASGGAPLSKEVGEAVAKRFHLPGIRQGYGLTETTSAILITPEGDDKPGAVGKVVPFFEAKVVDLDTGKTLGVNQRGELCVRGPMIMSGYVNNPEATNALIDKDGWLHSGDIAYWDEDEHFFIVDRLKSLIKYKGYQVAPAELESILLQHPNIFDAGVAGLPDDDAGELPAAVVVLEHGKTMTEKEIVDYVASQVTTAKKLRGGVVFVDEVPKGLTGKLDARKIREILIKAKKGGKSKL

Take `CCCCCCCCCl`: the molecule was classed as inactive in [1], in [2], in [3], in test [4], in [5] and in test [11]. For the same molecule, the Potency entry in [6], in [7], in test [8], in test [9], in [10] and in [12] was “inactive” in each case. In addition, the Potency result in test [13], in test [14], in test [15] and in test [16] was “inactive” throughout.

`CCC(C)(CC)c1cc(NC(=O)c2c(OC)cccc2OC)on1`: the molecule was called inactive in test [1], in test [2], in test [3], in test [17], in test [4] and in test [5]. Further, in [11], the call was inactive. The Potency result in test [6], in test [7], in test [8], in test [10], in test [12] and in test [13] was “inactive” throughout. For the same molecule, the Potency entry in test [15] and in test [16] was “inactive” throughout.

On to `CC1OC(C)OC(C)O1` (stereo unspecified), for which the result in test [1], in test [2], in test [3], in test [4], in test [5] and in [11] was inactive. Besides, the Potency result in test [6], in test [7], in [8], in test [9], in test [10] and in test [14] was “inactive” throughout. Moreover, the Potency result in test [16] was “inactive”.

Turning to `c1ccc2c(c1)oc1ccccc12`, the outcome in [1], in test [3], in test [17], in test [4], in test [5] and in test [11] was inactive. The Potency result in [6], in test [8], in test [10], in test [14] and in test [16] was “inactive” throughout.

With `Oc1ccccc1Cl`, the molecule was classed as inactive in test [1], in test [2], in test [3], in test [4], in [5] and in [11]. For the same molecule, the Potency result in test [6], in test [7], in test [8], in [9], in test [10] and in test [14] was “inactive” each time. In test [16], the Potency result was “inactive”.

Take `COC(=O)c1ccccc1N`: the call in test [1], in test [3], in test [4], in test [5] and in test [11] was inactive. Besides, the Potency entry in test [6], in test [18], in test [8], in test [10], in [14] and in test [15] was “inactive” each time. For the same molecule, the Potency result in test [16] was “inactive”.

With `CCC[N+](=O)[O-]`, the call in test [1], in [2], in test [3], in test [4], in test [5] and in test [11] was inactive. Moreover, the Potency result in test [6], in test [8] and in [9] was “inactive” throughout. Also, the Potency is 4.25 µM (active) and inactive in test [18]; 15.2 µM (active) and inactive in test [7]; 30.3 µM (active) and inactive in test [10]; 26.8 µM (active) and inactive in [14]; 34.9 µM (active) and inactive in [15].

Turning to `CC(C)N1C(=O)c2ccccc2NS1(=O)=O`, the result in test [1], in [2], in test [17], in test [4], in [5] and in test [11] was inactive. For the same molecule, the Potency entry in test [6], in test [18], in test [7], in test [8], in [9] and in [10] was “inactive” throughout. Also, the Potency result in [12], in [13], in test [14], in test [15] and in test [16] was “inactive” throughout.

Regarding `Clc1ccccc1Cl`, the call in test [1], in [3], in test [17], in test [4], in test [5] and in [11] was inactive. The Potency result in test [6], in test [8], in test [9], in test [10], in [12] and in test [13] was “inactive” in each case. Also, the Potency entry in test [14], in [15] and in [16] was “inactive” each time.

Source of the values: PubChem BioAssay (Tox21).
